# This is a sample that favours compounds with a hit; in the whole collection about 2.6% have one here.
# TROY NFkB inh: blocks TROY-dependent signaling in reporter cells | Q293 LMP1-TROYcd NF-kB luciferase reporter, 4 h | inhibition, % at 10 µM | 0.98% of 360,000 active;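 active = compounds whose plate-normalised and pattern-corrected inhibition of the luciferase reporter signal at the single screening dose is 50% or more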
# TWEAK Fn14 block: inhibitors of TWEAK-Fn14 interaction signaling; inhibition, % at 10 µM; TWEAK-stimulated Fn14 reporter cells, luciferase luminescence, 8 h; 2% of 360,000 active; in the data active = inhibition above about 50%
# EWS-Fli block: EWS/Fli transcriptional activity inhibition. A673 NR0B1-luciferase reporter, viability-normalised. 0.67% of 350,000 active. AID 651661. inhibition, % at 12.6 µM;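 active = mean inhibition of at least 50% after viability correction, with every replicate also passing that limit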;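 also: firefly luciferase signal divided by Alamar Blue viability fluorescence both relative to DMSO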
# LGR2 antag: inhibitors of bursicon-induced Drosophila LGR2 receptor cAMP signaling; HEK293 LGR2, CRE-luciferase, bursicon-stimulated, 4 h; 0.35% of 380,000 active; inhibition, % at 9.99 µM;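 active = drop in luminescence signal, shown as inhibition above about 50% in the replicate tests, limit read from the data, passing the limit was not always enough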;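 also: agonist challenge used bursicon conditioned medium at about half maximal strength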
# EBV LMP1 NFkB: Epstein-Barr LMP1 NF-kappaB reporter inhibition | LMP1-induced NF-kappaB luciferase reporter cells, luminescence | inhibition, % at 12.5 µM | 0.69% of 350,000 active | AID 504558; in the data active = inhibition above about 41%
# Numbers stand for hits; i = inactive; nt = no result shown.
SMILES,TROY NFkB inh,TWEAK Fn14 block,EWS-Fli block,LGR2 antag,EBV LMP1 NFkB
CC(/C=C1\SC(=S)N(c2ccc(C(=O)O)cc2)C1=O)=C\c1ccccc1,i,58.5,i,i,i
Cc1ccoc1C(=O)Nc1ccc(CC(=O)O)cc1,i,76,nt,nt,44
Cc1ccc(C(=O)NN=CC(=O)c2ccccc2)c(C)c1,52,65,i,70,i
O=C(c1ccc(Cl)c([N+](=O)[O-])c1)N1CCN(c2ccccn2)CC1,i,i,i,i,i
COc1cccc(/C=N/Nc2cc(-n3nc(C)cc3-c3ccccc3)ncn2)c1O,i,60.8,nt,i,i
C[n+]1cccc(C(=O)NNC(=O)C23CC4CC(CC(C4)C2)C3)c1,51.8,i,i,i,i
CC(=O)c1c(C)[nH]c(C(=O)Nc2ccc(C)cn2)c1C,66.9,95.3,nt,nt,58.1
CC1(C(=O)Nc2ccc3c(c2)OCCO3)CCN1C(=O)c1ccccc1CCc1ccccc1 (configuration not stated),i,69,i,i,nt
CCN1CCN(c2cc3c(cc2F)c(=O)c(C(=O)O)cn3C2CC2)CC1,i,60,i,i,i
CN1C(=O)C(C)(C)c2cc(S(=O)(=O)N(C)Cc3ccccc3)ccc21,i,i,i,i,i
C[C@@H]1CN([C@H](C)CO)C(=O)c2cc(NC(=O)C3CCCCC3)ccc2O[C@@H]1CN(C)C(=O)Nc1ccc2c(c1)OCO2,nt,nt,i,i,nt
Nc1nc(Sc2ccc(C(F)(F)F)cc2[N+](=O)[O-])n[nH]1,i,i,nt,nt,i
COc1cc(/C=C2\CC/C(=C\c3ccc(OCCO)c(OC)c3)C2=O)ccc1OCCO,i,i,i,i,i
CCCSc1ncc(Cl)c(C(=O)Nc2ccc(S(=O)(=O)Nc3ncccn3)cc2)n1,i,58,i,i,i
CC(C)C(=O)NC(c1cccc([N+](=O)[O-])c1)c1c(O)ccc2ccccc12 (configuration not stated),51,i,i,i,i
O=C(NCCc1ccccc1)[C@H]1[C@H](CO)[C@H]2Cn3c(cccc3=O)[C@H]2N1Cc1ccncc1,nt,nt,i,i,nt
O=C(Nc1ccc(N2CCOCC2)cc1)c1ccc2nc(-c3ccco3)c(-c3ccco3)nc2c1,i,i,nt,nt,i
Cc1ccc(C2Nc3ccccc3NC3=C2C(=O)CC(C)(C)C3)c(O)c1 (configuration not stated),i,i,i,i,i
O=C(/C=C/c1ccc(Cl)cc1)c1ccc([N+](=O)[O-])o1,i,88,i,i,i
CC(=O)NC[C@H]1[C@@H](c2ccc(C3=CCCC3)cc2)[C@@H](CO)N1C(=O)CN(C)C,nt,nt,nt,i,nt
CCCCOC(=O)C1C2C=C[C@]3(CN(CCCOC)C(=O)[C@H]13)O2 (some centres not stated),i,i,nt,nt,i
Cc1nc2nc(-c3ccc(F)cc3)cn2nc1C,i,i,i,i,i
C/C(=N\NC(=O)c1cccc(Br)c1)c1ccccn1,i,i,i,i,71
COc1ccc(-c2cc3nc(NCCN4CCCC4)n(C)c(=O)c3s2)cc1OC,i,i,i,i,nt
CN(C)CC#Cc1ccc([C@H]2[C@H]3CN(C(=O)c4ccc(F)cc4)CC(=O)N3[C@H]2CO)cc1,nt,nt,i,i,nt
SMILES,TROY NFkB inh,TWEAK Fn14 block,EWS-Fli block,LGR2 antag,EBV LMP1 NFkB
C[C@@H]1CN([C@H](C)CO)C(=O)c2cc(NC(=O)NC3CCCCC3)ccc2O[C@@H](C)CCCCO[C@H]1CN(C)C(=O)c1ccncc1,nt,nt,i,i,nt
CO[C@H]1CN(C)C(=O)c2cc(NS(C)(=O)=O)ccc2OC[C@@H](C)N(C(=O)CN(C)C)C[C@@H]1C,nt,nt,i,i,nt
C[C@@H]1CCCCO[C@H](CN(C)Cc2ccc(C(F)(F)F)cc2)[C@H](C)CN([C@H](C)CO)C(=O)c2cc(NS(=O)(=O)c3cn(C)cn3)ccc2O1,nt,nt,i,i,nt
COC(=O)N/N=C/c1cc(Br)ccc1O,i,i,i,i,i
Cc1ccc(Cn2cc(SCC(=O)Nc3nccs3)c3ccccc32)cc1,i,i,i,i,i
O=C(c1ccc(S(=O)(=O)c2cccc(Cl)c2)c([N+](=O)[O-])c1)N1CCN(Cc2ccccc2)CC1,i,84,nt,i,i
COc1ccc(/C(N)=N/OC(=O)N2CCOCC2)cc1,i,i,i,i,90
Cc1ccc(C2CN=NC23CCc2ccccc2C3=O)cc1 (configuration not stated),i,55,nt,nt,i
N#Cc1c2ccc(OCC(=O)NCc3ccco3)cc2n2ccccc12,i,i,i,i,i
Cc1ccc(-n2nc3c([n+]2[O-])CCc2c-3no[n+]2[O-])cc1,i,56.9,nt,nt,i
CCC(=NCc1ccccc1)c1c(C(F)(F)F)[nH]n(-c2nc3ccccc3s2)c1=O,i,i,nt,nt,i
CCC(Oc1ccccc1)C(=O)Nc1ccc(S(=O)(=O)Nc2ncccn2)cc1 (configuration not stated),i,i,i,i,i
CCc1c(C)nc2cc(-c3ccc(Cl)cc3)[nH]n2c1=O,i,i,i,i,i
C[C@H](CO)N1C[C@H](C)[C@@H](CN(C)CC2CC2)Oc2ccc(NC(=O)Nc3ccc4c(c3)OCO4)cc2CC1=O,nt,nt,i,i,nt
CC(=O)Nc1cccc(-c2cnc(N)c(C(=O)c3cccnc3)n2)c1,i,82,nt,nt,49
Cc1ccc(C(=O)Nc2ncc([N+](=O)[O-])s2)cc1,80,100,76,nt,68
Oc1ccc(C=Nc2cccc3ccccc23)c(O)c1,53,53,i,i,i
O=C(N/N=C/c1ccc(-c2cccc(C(F)(F)F)c2)o1)c1ccccc1O,i,i,nt,i,i
O=C(O)c1ccc(NNC(=S)Nc2cc(C(F)(F)F)ccc2Cl)cc1,i,69,i,i,i
Cn1cc(S(=O)(=O)Nc2ccc3c(c2)OCCO3)cn1,62.3,70.0,i,i,i
COc1ccccc1NC(=O)N1C[C@@H](C)[C@H](OC)CN(C)C(=O)c2cc(NC(=O)c3cnccn3)ccc2OC[C@H]1C,nt,nt,i,i,nt
O=C([C@H]1[C@H](CO)[C@H]2Cn3c(ccc(C4=CCCC4)c3=O)[C@@H]1N2Cc1nccs1)N1CCCCC1,nt,nt,i,i,nt
O=C1C(Nc2ccccc2)=C(N2CCCCC2)C(=O)c2ccccc21,i,i,nt,nt,i
O=C1C2C3c4ccccc4C(c4ccccc43)C2c2nc3ccccc3n21 (configuration not stated),nt,52,nt,i,i
CN1C(=O)C2C3c4ccccc4C(c4ccccc43)[C@@H]2C1=O (some centres not stated),i,i,i,i,i
SMILES,TROY NFkB inh,TWEAK Fn14 block,EWS-Fli block,LGR2 antag,EBV LMP1 NFkB
CC(C)(C)n1ncc2c(=O)n(CC(=O)N3CCc4ccccc43)cnc21,60,59,nt,nt,i
Cc1ccc2nc(-c3cc(-c4ccccc4)no3)cn2c1,i,79,69,nt,i
COc1ccc(-c2nc(CSCC(=O)NCc3ccco3)c(C)o2)cc1,i,69,nt,nt,i
CCc1ccn2cc(-c3cc(-c4ccccc4)no3)nc2c1,87,106,75,103,70
CCN(CC)S(=O)(=O)c1ccc(N2CCc3ccccc3C2)nc1,i,i,nt,i,i
O=C(C[C@H]1CC[C@H](NC(=O)c2ccccc2)[C@H](CO)O1)Nc1ccc(-c2ccccc2)cc1,nt,nt,i,i,nt
C[C@H]1CCCCO[C@@H](CN(C)Cc2ccccc2)[C@@H](C)CN([C@@H](C)CO)C(=O)c2cc(NS(C)(=O)=O)ccc2O1,nt,nt,i,i,nt

# Screening results as filed in PubChem.
